Reference: PubChem BioAssay (EPA / NIEHS)
Values joined by “and” are separate entries in the source; they are usually repeats but may differ in a detail not shown here. Equal entries are not always repeated. A structure can be active in one record and inactive in another. Active and inactive are the calls of the source. Rule for the calls: active = hit-call score of the fitted dose curve at least 0.9, where 1 is the maximum; inactive = score below 0.9.

Legend:
[1] = read-out: Collagen I, COL1A1 (gene 1277); assay: BSK_hDFCGF_CollagenI: BioMAP Diversity Plus: hDFCGF Assay for Collagen I Biomarker Activity (AID 2284250); settings: primary human foreskin fibroblasts
Procedure, shortened: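 Primary human foreskin fibroblasts (hDFCGF system) exposed to chemical for 24 h; Collagen I measured by ELISA. Activity fitted in the positive direction relative to DMSO baseline, with SRB total-protein staining in parallel cultures for overt cytotoxicity.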

[2] = read-out: Plasminogen activator inhibitor-1 (PAI1), SERPINE1 (gene 5054); assay: BSK_KF3CT_PAI1: BioMAP Diversity Plus: KF3CT Assay for Plasminogen activator inhibitor-1 (PAI1) Biomarker Activity (AID 2284252); settings: primary human keratinocytes with fibroblasts
Procedure, shortened: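 Human primary keratinocyte/foreskin fibroblast co-culture was dosed with compound and sampled at 24 h. PAI-1 was quantified by ELISA, with activity fitted in the positive direction relative to DMSO vehicle as baseline.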

[3] = read-out: Monocyte Chemoattractant Protein-1 (MCP1), CCL2 (gene 6347); assay: BSK_IMphg_MCP1: BioMAP Diversity Plus: IMphg Assay for Monocyte Chemoattractant Protein-1 (MCP1) Biomarker Activity (AID 2284253); settings: primary human endothelial cells with macrophages
Procedure, shortened: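 Human venular endothelial cells co-cultured with macrophages; MCP-1 measured by ELISA 24 hours post-dose and fitted against DMSO. Cytotoxicity monitored by SRB total-protein staining in parallel cultures.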

[4] = read-out: Macrophage Inflammatory Protein-1 Alpha (MIP1a), CCL3 (gene 6348); assay: BSK_IMphg_MIP1a: BioMAP Diversity Plus: IMphg Assay for Macrophage Inflammatory Protein-1 Alpha (MIP1a) Biomarker Activity (AID 2284255); settings: primary human endothelial cells with macrophages
Procedure, shortened: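 Co-culture of human venular endothelial cells and macrophages exposed to compounds for 24 h; MIP-1a measured by ELISA relative to DMSO. Cytotoxicity assessed in parallel cultures by sulforhodamine B total-protein staining at 560 nm.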

[5] = read-out: Plasminogen activator inhibitor-1 (PAI1), SERPINE1 (gene 5054); assay: BSK_MyoF_PAI1: BioMAP Diversity Plus: MyoF Assay for Plasminogen activator inhibitor-1 (PAI1) Biomarker Activity (AID 2284256); settings: primary human lung fibroblasts
Procedure, shortened: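 ELISA read-out of PAI-1 from primary human lung fibroblast cultures 24 h after dosing; gain-of-signal fit versus DMSO control.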

[6] = read-out: CD69, CD69 (gene 969); assay: BSK_IMphg_CD69: BioMAP Diversity Plus: IMphg Assay for CD69 Biomarker Activity (AID 2284257); settings: primary human endothelial cells with macrophages
Procedure, shortened: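 Human venular endothelial cells co-cultured with macrophages; CD69 quantified by ELISA 24 h after compound addition. Activity fitted in the positive direction relative to DMSO baseline; cytotoxicity tracked in parallel cultures via SRB total-protein staining.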

[7] = read-out: Monocyte Chemoattractant Protein-1 (MCP1), CCL2 (gene 6347); assay: BSK_BF4T_MCP1: BioMAP Diversity Plus: BF4T Assay for Monocyte Chemoattractant Protein-1 (MCP1) Biomarker Activity (AID 2284259); settings: primary human bronchial epithelial cells with fibroblasts
Procedure, shortened: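 Co-culture of bronchial epithelial cells and dermal fibroblasts dosed with chemical; MCP-1 measured by ELISA 24 h later. Activity fitted in positive direction versus DMSO; cytotoxicity checked by SRB staining in parallel cultures.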

[8] = read-out: Interleukin-8 (IL8), CXCL8 (gene 3576); assay: BSK_KF3CT_IL8: BioMAP Diversity Plus: KF3CT Assay for Interleukin-8 (IL8) Biomarker Activity (AID 2284254); settings: primary human keratinocytes with fibroblasts
Procedure, shortened: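 Human primary keratinocyte plus foreskin fibroblast co-culture dosed with test chemicals; IL-8 measured by ELISA 24 h after dosing. Activity fitted in the positive direction relative to DMSO negative control.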

[9] = read-out: Eotaxin 3, CCL26 (gene 10344); assay: BSK_BF4T_Eotaxin3: BioMAP Diversity Plus: BF4T Assay for Eotaxin 3 Biomarker Activity (AID 2284258); settings: primary human bronchial epithelial cells with fibroblasts
Procedure, shortened: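 Co-culture of human bronchial epithelial cells and dermal fibroblasts, exposed to chemicals for 24 h versus DMSO. Eotaxin-3 quantified by ELISA; cytotoxicity checked in parallel cultures by sulforhodamine B total-protein staining.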

[10] = read-out: Interferon-inducible T-cell alpha chemoattractant (ITAC), CXCL11 (gene 6373); assay: BSK_hDFCGF_ITAC: BioMAP Diversity Plus: hDFCGF Assay for Interferon-inducible T-cell alpha chemoattractant (ITAC) Biomarker Activity (AID 2284251); settings: primary human foreskin fibroblasts
Procedure, shortened: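 Primary human foreskin fibroblasts (hDFCGF system) treated for 24 h; I-TAC quantified by ELISA. Gain-direction fitting versus DMSO; parallel SRB staining of total protein flagged overt cytotoxicity.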

Measured: AC50

NC(O)(C(F)(F)F)C(F)(F)F
inactive: [1] | [2] | [3] | [4] | [5] | [6] | [7]

O=S(=O)(Cl)C(F)(F)C(F)(F)C(F)(F)C(F)(F)C(F)(F)C(F)(F)C(F)(F)C(F)(F)F
inactive: [1] | [3] | [8] | [4] | [5] | [6]
active: [2] 25 µM and 22.1 µM | [6] 15.1 µM | [7] 46.5 µM and 43.3 µM

C=CC(=O)OCC(F)(F)C(F)(F)C(F)(F)C(F)(F)C(F)(F)C(F)(F)C(F)(F)C(F)F
inactive: [1] | [2] | [3] | [8] | [4] | [5] | [6] | [9] | [7]

C=C(C)C(=O)OCC(F)(F)C(F)(F)C(F)(F)C(F)F
inactive: [1] | [2] | [3] | [8] | [4] | [5] | [6] | [9] | [7]
active: [5] 0.222 µM

NCC(F)(F)C(F)(F)C(F)(F)C(F)(F)C(F)(F)C(F)(F)C(F)(F)C(F)(F)F
inactive: [1] | [10] | [2] | [3] | [4] | [5] | [6] | [7]

O=C(O)C(F)(F)C(F)(F)C(F)(F)OC(F)(F)F
inactive: [1] | [10] | [2] | [3] | [4] | [5] | [6] | [7]

COC(F)(C(F)F)C(F)(F)F (stereo unspecified)
inactive: [1] | [2] | [3] | [4] | [5] | [6] | [9] | [7]

OC(O)C(F)(F)C(F)(F)F
inactive: [1] | [10] | [2] | [3] | [4] | [5] | [6] | [7]

OCC(O)CC(F)(F)C(F)(F)C(F)(F)C(F)(F)F (stereo unspecified)
active: [7] 263 nM
inactive: [1] | [2] | [3] | [8] | [4] | [5] | [6] | [7]

O=S(=O)(O)CCC(F)(F)C(F)(F)C(F)(F)C(F)(F)C(F)(F)C(F)(F)C(F)(F)C(F)(F)F
active: [6] 30 µM
inactive: [1] | [2] | [3] | [4] | [5] | [6] | [7]

O=C(O)C(F)(F)OC(F)(F)C(F)(F)OC(F)(F)C(F)(F)OC(F)(F)F
inactive: [1] | [10] | [2] | [3] | [4] | [5] | [6] | [7]

O=S(=O)(OCC(F)(F)F)C(F)(F)C(F)(F)C(F)(F)C(F)(F)F
inactive: [1] | [2] | [3] | [5] | [6] | [7]
active: [4] 21 µM and 5.95 µM

NC(=O)C(F)(F)C(F)(F)C(F)(F)F
inactive: [1] | [10] | [2] | [3] | [8] | [4] | [5] | [6] | [7]

O=S(=O)(O)CCC(F)(F)C(F)(F)C(F)(F)C(F)(F)F
inactive: [1] | [2] | [3] | [8] | [4] | [5] | [6] | [7]

OCC(O)CC(F)(F)C(F)(F)C(F)(F)C(F)(F)C(F)(F)C(F)(F)C(F)(F)C(F)(F)F (stereo unspecified)
inactive: [1] | [2] | [3] | [8] | [4] | [5] | [6] | [7]

NC(=O)C(F)(F)C(F)(F)C(F)(F)C(F)(F)C(F)(F)C(F)(F)C(F)(F)F
inactive: [1] | [10] | [2] | [3] | [8] | [4] | [5] | [6] | [7]
active: [6] 23.5 µM

CCOC(=O)CC(=O)C(F)(F)C(F)(F)F
inactive: [1] | [10] | [2] | [3] | [4] | [5] | [6] | [7]

CCN(CCO)S(=O)(=O)C(F)(F)C(F)(F)C(F)(F)C(F)(F)C(F)(F)C(F)(F)C(F)(F)C(F)(F)F
inactive: [1] | [3] | [5] | [6] | [7]
active: [2] 17.7 µM and 8.86 µM | [4] 1.54 µM and 12.7 µM | [5] 55.1 µM | [6] 6.74 µM
